In PubChem BioAssay AID430 (Sanford-Burnham Center for Chemical Genomics, 2006):
Among all 63,000 compounds or so, about 1,100 (1.7%) were called active. This is one part of a sample in which actives are shown more often than they occur. Entries with a potency or affinity are not part of this list. A number with no mark means an inactive call. Cut-off read from the data, not from the text of the source: active = cytotoxicity above about 50%; inactive = the rest.

Test: cytotoxicity in HPDE-C7 cells, cell-based, fluorescence, HTS (AID 430);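 note: cells exposed to compound for 48 hours before viability readout; 0% = vehicle and 100% = reference cytotoxic drug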
Settings: HPDE-C7 pancreatic duct cells viability, at 10 µM, stronger effect = higher value

Row | SMILES | cytotoxicity
1 | COc1ccccc1C1NC(=O)CS1 (stereo unspecified) | -18.6%
2 | COCCNS(=O)(=O)c1cccc2cccnc12 | -7.9%
3 | Cc1cc(N2C(=O)C(=O)/C(=C(/O)c3ccc(F)cc3)C2c2ccc(Cl)cc2)no1 (stereo unspecified) | 34.6%
4 | Cc1ccc(-c2nnn(CCC(=O)N3CCCCC3C)n2)cc1 (stereo unspecified) | -5.2%
5 | Cc1ccc(NC(=O)CN(C)S(=O)(=O)c2cccc3cccnc23)cc1 | 0.4%
6 | COc1ccccc1OCC(O)Cn1c(Br)nc2c1c(=O)[nH]c(=O)n2C (stereo unspecified) | 2.9%
7 | O=S(=O)(Nc1cccc2cccnc12)c1ccc(S(=O)(=O)N2CCCC2)cc1 | 57.1% (active)
8 | COCCOC(=O)c1[nH]c2c(c1C)C(=O)CC(c1ccccc1)C2 (stereo unspecified) | 50.6% (active)
9 | O=S(=O)(c1ccc(F)c(Cl)c1)N1CCCC1 | 11.7%
10 | Cc1[nH]c(=O)[nH]c(=O)c1S(=O)(=O)N1CCCC(C(=O)NCCc2ccc(Cl)cc2)C1 (stereo unspecified) | -9.4%
11 | CN(C)Cc1c(O)ccc2occ(C(=O)c3ccccc3)c12 | 6.4%
12 | O=C(c1ccco1)N(CCCN1CCOCC1)c1nc(-c2ccc(F)cc2)cs1 | 11.3%
13 | COc1ccc(C(=O)Oc2ccc(C(C)=O)cc2)c(OC)c1 | 13.4%
14 | CCOC(=O)N1CCN(C(=O)CCc2c(C)nc3c(c(C)nn3-c3ccc(C)c(C)c3)c2C)CC1 | -7.7%
15 | COC(=O)CNC(=O)COC(=O)C(Cc1ccccc1)NC(=O)c1ccco1 (stereo unspecified) | 6%
16 | C=CCNC(=O)C1CC(c2cccc(OC)c2)=NO1 (stereo unspecified) | -8.4%
17 | CCOC(=O)c1[nH]c2ccc(F)cc2c1NC(=O)CN1CCc2cc(OC)c(OC)cc2C1 | -3.8%
18 | COc1ccccc1S(=O)Cc1ccc(C(=O)NC2CCCC2)o1 (stereo unspecified) | -13.2%
19 | Cc1ccc2nc(Nc3nc(=O)c4ccccc4n3C)nc(C)c2c1 | 13.7%
20 | O=C(C1COc2ccccc2O1)N1CCN(c2ccc(F)cc2)CC1 (stereo unspecified) | -9%
21 | COC(=O)c1cc(=O)n(Cc2ccc3c(c2)OCO3)c(=Nc2ccccc2)s1 | 34.9%
22 | CC(C)(C)n1nnnc1C(c1cccs1)N(Cc1ccccc1)Cc1ccco1 (stereo unspecified) | -4.3%
23 | Cc1nc(CNS(=O)(=O)c2ccc3c(c2)OCCO3)cs1 | -11.4%
24 | COC(=O)c1[nH]c2cc(OC)ccc2c1NC(=O)CN1CCOCC1 | 9.3%

Row | SMILES | cytotoxicity
25 | O=C(NC1CCCCC1)N1CCC(n2c(=O)[nH]c3ccccc32)CC1 | -3.9%
26 | Cc1ccc(-c2cc(C(=O)N3CCOCC3)c3ccccc3n2)cc1 | -8.5%
27 | Cc1ccc2ncccc2c1NS(=O)(=O)c1ccccc1 | -17.3%
28 | CC1=C(C(=O)Nc2ccccc2)C(c2ccco2)C(C#N)=C(SCC(=O)Nc2cccc(C)c2C)N1 (stereo unspecified) | 67% (active)
29 | O=S(=O)(Nc1cccc2ncccc12)c1cccs1 | 45.6%
30 | COc1ccc(-c2cnc(N)nc2-c2ccc(OC)cc2O)cc1 | -4%
31 | COc1ccc(NC(=O)c2ccc(COc3ccccc3Br)o2)cc1OC | 36.6%
32 | O=C(Cc1ccccc1)N1CCC(C(=O)N2CCN(c3ccc(F)cc3)CC2)CC1 | -6.7%
33 | CCNC(=O)NC(=O)C(C)Oc1ccc(C(=O)OC)cc1 (stereo unspecified) | 2.8%
34 | CCOc1ccc(-c2ncncc2-c2ccc(OC)cc2)c(O)c1 | -11.9%
35 | O=C(Nc1c(F)cc(F)cc1Br)c1cc(-c2ccc(O)cc2)on1 | 54.4% (active)
36 | Cc1ccc(N2CCN(C(=O)c3ccccc3)CC2)c(C)c1 | -29.9%
37 | Cc1cc(=O)[nH]c(SCC2COC3(CCCCC3)O2)n1 (stereo unspecified) | -12.2%
38 | Cc1ccc(C)c(CN2C(=O)C3(OCCCO3)c3ccccc32)c1 | -1.3%
39 | Cc1cc(NC(=O)COc2cccc3cccnc23)no1 | 7.3%
40 | O=C(CCCCn1c(=O)c2ccccc2n(Cc2ccc(F)cc2Cl)c1=O)NCc1ccco1 | 2.9%
41 | Cc1ccc(S(=O)(=O)c2c(N)n(/N=C/c3ccco3)c3nc4ccccc4nc23)cc1C | 11.7%
42 | CC(C)Cn1c(N)c(C(=O)NCc2cccs2)c2nc3ccccc3nc21 | 63.9% (active)
43 | CCCCCC/C(=N/O)c1ccccn1 | 51.4% (active)
44 | COc1cccc(C2=NOC(C(=O)N3CCN(C(=O)c4ccco4)CC3)C2)c1 (stereo unspecified) | -8.5%
45 | CC(=O)Oc1ccc(N2C(=O)C3C(C2=O)C2(C)C=CC3(C)O2)cc1 (stereo unspecified) | -4%
46 | COc1ccccc1N(CC(=O)Nc1ccc2c(c1)OCO2)S(=O)(=O)c1ccccc1 | 7.5%
47 | CCOC(=O)CC(=O)CSc1nc2c(cc1C#N)CCCCC2 | -5.9%
48 | O=C1N(S(=O)(=O)c2ccccc2F)C(=O)C2(CCCC2)N1S(=O)(=O)c1ccccc1F | -2.1%

Row | SMILES | cytotoxicity
49 | COC(=O)c1ccc(Oc2ccc3nnc(C)n3n2)cc1 | -7.1%
50 | COc1cccc(C2=NOC(C(=O)NC(C)C)C2)c1 (stereo unspecified) | -3.9%
51 | CCOC(=O)c1ccc(NC(=O)CCc2nc(-c3ccccc3Cl)no2)cc1 | 74.8% (active)
52 | CCOC(=O)c1ccc(NC(=O)Cn2nnc3ccccc32)cc1 | 3.7%
53 | COc1ccccc1-c1cc(-c2cc(Cl)ccc2O)n[nH]1 | -8%
54 | O=S(=O)(Nc1nnc(-c2ccccc2)s1)c1ccc(Cl)cc1 | 8.8%
55 | COCCNC(=O)CN(CC1CCCO1)C(=O)CCC(=O)Nc1ccccn1 (stereo unspecified) | -5.6%
56 | CCCCOc1ccccc1C1CC(=O)NC2=C1C(=O)CCC2 (stereo unspecified) | 71.2% (active)
57 | CCN1CCN(CCNC(=O)c2ccc(CS(=O)(=O)c3ccccc3C)o2)CC1 | -0.5%
58 | O=C(CCCOc1ccc(Cl)cc1)N1CCOCC1 | -10.1%
59 | Cc1cc2cc(CN(C(=O)C3CC3)C3CCCC3)c3nnnn3c2cc1C | -22.1%
60 | Cc1ccc(CNC(=O)c2cc3c(=O)n4ccccc4nc3n(Cc3ccco3)c2=N)cc1 | 104% (active)
61 | CCOc1cccc(-c2nnc3sc(-c4ccco4)nn23)c1 | 21.5%
62 | O=C(O)c1c(-c2ccccc2)c2oc3ccccc3c2[nH]c1=O | 89.7% (active)
63 | C=CCOC(=O)c1[nH]c2c(c1C)C(=O)CC(c1cc(OC)c(OC)c(OC)c1)C2 (stereo unspecified) | -23.8%
64 | O=C(CSc1nnc(-c2ccc(Cl)cc2)n1Cc1ccco1)c1cccs1 | -6.2%
65 | Cc1nn(Cc2ccccc2)c(C)c1C(=O)Nc1ccc(N2CCOCC2)cc1 | 6.2%
66 | C=CCn1c(SCc2csc(C)n2)nc2scc(-c3ccc(C)o3)c2c1=O | 86.5% (active)
67 | O=C(Cn1cnc2c(nnn2Cc2ccccc2F)c1=O)OCc1ccccc1 | -18.4%
68 | CCN(CC)c1ccc2cc(-c3nc4ccccc4[nH]3)c(=O)oc2c1 | 30.8%
69 | C=CCSC1=N/C(=C\C=C\c2ccco2)C(=O)S1 | 45.9%
70 | O=C(CSc1nnnn1C1CCCCC1)NCc1ccc2c(c1)OCO2 | 3.2%
71 | CCC1CCCCN1S(=O)(=O)c1ccc(C(=O)Nc2nnc(-c3ccccc3Cl)o2)cc1 (stereo unspecified) | 67.6% (active)
72 | CCN(CC)c1ccc2cc(C(=O)Nc3ccccn3)c(=O)oc2c1 | 9.8%

Row | SMILES | cytotoxicity
73 | O=S(=O)(c1ccc(Cl)cc1)N1CCSC1c1ccco1 (stereo unspecified) | 8.1%
74 | c1ccc(CNc2nc3ccccc3[nH]2)cc1 | -11.8%
75 | COC(=O)c1[nH]c2ccccc2c1NC(=O)CN1CCN(c2cccc(Cl)c2)CC1 | 0.5%
76 | COc1ccccc1CNC(=O)c1cc2c(=O)n(C)c3ccccc3c2n1C | 15.2%
77 | O=C(Cc1cccs1)Nc1nc2ccccc2s1 | 0.1%
78 | COc1ccc(Cl)cc1N(CC(=O)N1CCN(Cc2ccccc2)CC1)S(C)(=O)=O | -0.8%
79 | CCNC(=O)C1CC(=O)N(c2ccc(Br)cc2)C1 (stereo unspecified) | -12.4%
80 | O=c1c2ccccc2nc(SCc2nnc(-c3ccccc3Br)o2)n1Cc1ccco1 | 14.1%
81 | COc1ccc(CNC(=O)c2cc(-c3ccccc3OC)on2)cc1 | -1.1%
82 | CCC(=O)Nc1nonc1-c1nc2ccccc2n1N(C(=O)CC)C(=O)CC | 54.2% (active)
83 | c1ccc(-c2nc(-n3ccnc3)nc(-n3ccnc3)n2)cc1 | 20.1%
84 | Cc1ccc2c(c1)N(CCCC(=O)NCC1COc3ccccc3O1)C(=O)CO2 (stereo unspecified) | -5.2%
85 | O=C(Nc1cccc2ncccc12)c1cccnc1 | -4.6%
86 | CCOC(=O)c1c(C)noc1CP(=O)(c1ccccc1)c1ccccc1 | 4.8%
87 | CC(C)=CC(=O)Nc1ccccc1Br | -7.7%
88 | COc1ccc(-c2nc3ccccc3c(=O)n2CCCn2ccnc2)cc1 | -0.2%
89 | O=C(Cc1nc2ccccc2[nH]1)NCc1ccco1 | -7.1%
90 | COc1ccc(S(=O)(=O)N2CC(C)N(S(=O)(=O)c3ccc(OC)cc3)CC2C)cc1 (stereo unspecified) | -4.1%
91 | COc1ccc2c(C)nc(Nc3nc(C)cc(=O)[nH]3)nc2c1 | 80.7% (active)
92 | Cn1c(C(=O)N2CCCC2)cc2c(=O)n(C)c3ccccc3c21 | 14.1%
93 | Cc1nnc2n1N=CC=C(C(C)(C)C)S2 | -5.2%
94 | CCOc1cc(C2NC(=O)NC(C)=C2C(=O)OC(C)CC)cc(Br)c1O (stereo unspecified) | 3.2%
95 | Cc1cc(C)c2c3c(c(-c4ccccc4)n2n1)c(=O)n(C)c(=O)n3C | -6.5%
96 | CCOc1cc(C(=O)Nc2nnc(C)s2)cc(OCC)c1OCC | -7.4%
